Consider ten molecules from PubChem BioAssay (NCI).

This is part of a sample that, as a whole, favours compounds with a hit. Of some 79,000 tested, about 15% had one in any assay. Unmarked numbers belong to inactive results. Activity calls are given as the source filed them. No stated cut-off is given here; in the data, active means growth inhibition above about 70%; inactive means the rest.

Assay [1] can be described thus: NCI Yeast Anticancer Drug Screen. Data for the rad50 strain (AID 155).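 Further: 0% = growth of vehicle-only cultures of the same strain.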 As to conditions: S. cerevisiae rad50 strain growth inhibition, stronger effect = higher value. In a few lines:
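Inhibition values express reduced yeast growth in compound-treated cultures relative to vehicle-treated controls.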

The nature of assay [2]: NCI Yeast Anticancer Drug Screen. Data for the mec2-1 strain (AID 157). Particulars: S. cerevisiae mec2-1 strain, stronger effect = higher value. In a few lines: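 Growth inhibition is read against vehicle-treated controls after compound exposure of the mec2-1 yeast strain, which is defective in DNA damage repair or cell cycle control.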
The nature of assay [3]: NCI Yeast Anticancer Drug Screen. Data for the sgs1 mgt1 strain (AID 161).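 Further: 0% = growth of cultures given vehicle only.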 As to conditions: S. cerevisiae sgs1 mgt1 strain, stronger effect = higher value. In a few lines: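 Percent growth inhibition was derived by comparing compound-exposed mutant yeast with vehicle-exposed cultures. The strain carries alterations in DNA damage repair.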
Assay [4] is described as follows: NCI Yeast Anticancer Drug Screen. Data for the cln2 rad14 strain (AID 165).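 Further: 0% = growth equal to vehicle treated cultures.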 Particulars: S. cerevisiae cln2 rad14 strain, stronger effect = higher value. In outline:
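Growth inhibition, relative to vehicle-treated controls, is the read-out. The test organism is a yeast strain with defined genetic alterations, cln2 rad14.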

The nature of assay [5]: NCI Yeast Anticancer Drug Screen. Data for the bub3 strain (AID 167). Particulars: S. cerevisiae bub3 mutant strain, stronger effect = higher value. In outline:
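Steps: expose the mutant yeast strain to compound; grow alongside vehicle-treated cultures; measure growth; express inhibition against the vehicle cultures.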

Assay [6] is described as follows: NCI Yeast Anticancer Drug Screen. Data for the mlh1 rad18 strain (AID 175). Particulars: S. cerevisiae mlh1 rad18 strain growth inhibition, stronger effect = higher value. In a few lines: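 Cells of a genetically altered yeast strain, deficient in DNA damage repair, were treated with compound. Their growth was then compared with that of vehicle-treated cultures to give inhibition.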

Setting [7] is: at 5.0 µM (retest, dose inferred, filed as 0.5).
The mark [8] stands for this setting: at 50.0 µM (retest, dose inferred, filed as 5.0).

With `O=S(=O)(O)CC[S][Sn]([S]CCS(=O)(=O)O)([c]1ccccc1)[c]1ccccc1` (tested in a mixture with another compound), the growth inhibition in assay [1] (setting [7]) was 84% (active); in assay [1] (setting [8]), 98% (active); in assay [1] (at 50.0 µM) it was 71.9% (active); in assay [2] (setting [7]), 48%; in assay [2] (setting [8]), 98% (active); in assay [2] (at 50.0 µM), 83.2% (active). Further, the growth inhibition in assay [3] (setting [7]) is 92% (active); in assay [3] (setting [8]) it was 97% (active); in assay [3] (at 50.0 µM) it was 88.6% (active); in assay [4] (setting [7]), 28%; in assay [4] (setting [8]) it was 94% (active); in assay [4] (at 50.0 µM) it was 79.8% (active). For the same molecule, the growth inhibition was 59% in assay [5] (setting [7]), 97% (active) in assay [5] (setting [8]) and 86.2% (active) in assay [5] (at 50.0 µM).

Take `COC(=O)C1(Cc2ccccc2C)Cc2ccc(C)cc2C1=O` (stereo not drawn): the growth inhibition in assay [1] (setting [7]) was -1%; in assay [1] (setting [8]) it was 22%; in assay [1] (at 50.0 µM), 49.3%; in assay [2] (setting [7]) it was -2%; in assay [2] (setting [8]) it was 28%; in assay [2] (at 50.0 µM), 25.9%. For the same molecule, the growth inhibition in assay [3] (setting [7]) is 13%; in assay [3] (setting [8]), 47%; in assay [3] (at 50.0 µM), 64.9%; in assay [4] (setting [7]), -3%; in assay [4] (setting [8]), 4%; in assay [4] (at 50.0 µM) it was 31.8%. Besides, the growth inhibition is 9% in assay [5] (setting [7]); 71% (active) in assay [5] (setting [8]); 64.3% in assay [5] (at 50.0 µM); -2% in assay [6] (setting [7]); 30% in assay [6] (setting [8]); 65.9% in assay [6] (at 50.0 µM).

As to `CC(C)COC(=O)C1C2C=CC(CC2)C1C(=O)OCC(C)C` (stereo not drawn), the growth inhibition was -13% in assay [1] (setting [7]); 30% in assay [1] (setting [8]); 30.1% in assay [1] (at 50.0 µM); -4% in assay [2] (setting [7]); 79% (active) in assay [2] (setting [8]); 18% in assay [2] (at 50.0 µM). For the same molecule, the growth inhibition in assay [3] (setting [7]) is -1%; in assay [3] (setting [8]) it was 19%; in assay [3] (at 50.0 µM) it was 29.6%; in assay [4] (setting [7]), -11%; in assay [4] (setting [8]) it was 55%; in assay [4] (at 50.0 µM), 4.6%. The growth inhibition is 0% in assay [5] (setting [7]); 82% (active) in assay [5] (setting [8]); 40.5% in assay [5] (at 50.0 µM); -3% in assay [6] (setting [7]); 86% (active) in assay [6] (setting [8]); 46.5% in assay [6] (at 50.0 µM).

On to `O=C(Oc1ccc(O)c2ccccc12)c1ccccc1`, for which the growth inhibition in assay [1] (setting [7]) was 0%; in assay [1] (setting [8]), 2%; in assay [1] (at 50.0 µM), 98.7% (active); in assay [2] (setting [7]) it was -3%; in assay [2] (setting [8]), 6%; in assay [2] (at 50.0 µM), 98.6% (active). For the same molecule, the growth inhibition in assay [3] (setting [7]) was 1%; in assay [3] (setting [8]) it was -16%; in assay [3] (at 50.0 µM) it was 98.3% (active); in assay [4] (setting [7]) it was -7%; in assay [4] (setting [8]), -5%; in assay [4] (at 50.0 µM), 98.5% (active). In addition, the growth inhibition in assay [5] (setting [7]) was -5%; in assay [5] (setting [8]), 5%; in assay [5] (at 50.0 µM) it was 98.5% (active); in assay [6] (setting [7]) it was -7%; in assay [6] (setting [8]) it was 7%; in assay [6] (at 50.0 µM) it was 97.2% (active).

With `COc1cccc2c1C(=O)c1c(O)c3c(c(O)c1C2=O)C[C@@](O)(C(C)=O)C[C@@H]3OC1CC([N+]([O-])(Cc2ccccc2)Cc2ccccc2)C(O)C(C)O1` (stereo partly drawn), the growth inhibition in assay [1] (setting [7]) is 79% (active); in assay [1] (setting [8]) it was 95% (active); in assay [1] (at 50.0 µM), 75.6% (active); in assay [2] (setting [7]), 30%; in assay [2] (setting [8]) it was 87% (active); in assay [2] (at 50.0 µM) it was 23.9%. The growth inhibition in assay [3] (setting [7]) was 48%; in assay [3] (setting [8]), 88% (active); in assay [3] (at 50.0 µM) it was 19.2%; in assay [4] (setting [7]) it was 23%; in assay [4] (setting [8]) it was 70% (active); in assay [4] (at 50.0 µM), 22.2%. The growth inhibition in assay [5] (setting [7]) is 32%; in assay [5] (setting [8]) it was 81% (active); in assay [5] (at 50.0 µM), 31.7%; in assay [6] (setting [7]) it was 70% (active); in assay [6] (setting [8]) it was 92% (active); in assay [6] (at 50.0 µM), 10.8%.

Turning to `CC(C)/C=C1\CCOC1=O`, the growth inhibition was 0% in assay [1] (setting [7]); 9% in assay [1] (setting [8]); 36.3% in assay [1] (at 50.0 µM); -3% in assay [2] (setting [7]); 1% in assay [2] (setting [8]); 14.8% in assay [2] (at 50.0 µM). The growth inhibition is 1% in assay [3] (setting [7]); 5% in assay [3] (setting [8]); 39.8% in assay [3] (at 50.0 µM); 5% in assay [4] (setting [7]); 3% in assay [4] (setting [8]); 44.5% in assay [4] (at 50.0 µM). The growth inhibition in assay [5] (setting [7]) was -3%; in assay [5] (setting [8]) it was 4%; in assay [5] (at 50.0 µM) it was -0.55%.

For `C/C(=N\NC(=S)NC12CC3CC(CC(C3)C1)C2)c1ccccn1`, the growth inhibition in assay [1] (setting [7]) is 5%; in assay [1] (setting [8]) it was 95% (active); in assay [1] (at 50.0 µM), 97% (active); in assay [2] (setting [7]), 3%; in assay [2] (setting [8]), 97% (active); in assay [2] (at 50.0 µM) it was 97.9% (active). The growth inhibition is 6% in assay [3] (setting [7]); 98% (active) in assay [3] (setting [8]); 98% (active) in assay [3] (at 50.0 µM); -5% in assay [4] (setting [7]); 93% (active) in assay [4] (setting [8]); 94.7% (active) in assay [4] (at 50.0 µM). Moreover, the growth inhibition is 0% in assay [5] (setting [7]), 97% (active) in assay [5] (setting [8]) and 97.1% (active) in assay [5] (at 50.0 µM).

On to `CCN(c1ccc(C=O)cc1)c1ccc([N+](=O)[O-])cc1[N+](=O)[O-]`, for which the growth inhibition in assay [1] (setting [7]) is 3%; in assay [1] (setting [8]), 33%; in assay [1] (at 50.0 µM), 50.5%; in assay [2] (setting [7]), -1%; in assay [2] (setting [8]), 30%; in assay [2] (at 50.0 µM), 26.2%. Further, the growth inhibition is 3% in assay [3] (setting [7]); 70% (active) in assay [3] (setting [8]); 74% (active) in assay [3] (at 50.0 µM); 1% in assay [4] (setting [7]); 11% in assay [4] (setting [8]); 18.2% in assay [4] (at 50.0 µM). In addition, the growth inhibition in assay [5] (setting [7]) is 2%; in assay [5] (setting [8]), 23%; in assay [5] (at 50.0 µM) it was 7.85%; in assay [6] (setting [7]), 8%; in assay [6] (setting [8]), 59%; in assay [6] (at 50.0 µM), 38.7%.

Take `Cc1nc2ccc(N=Nc3c(O)ccc4ccccc34)cc2[nH]1`: the growth inhibition in assay [1] (setting [7]) was -6%; in assay [1] (setting [8]), 30%; in assay [1] (at 50.0 µM) it was 85.3% (active); in assay [2] (setting [7]), -7%; in assay [2] (setting [8]), 20%; in assay [2] (at 50.0 µM), 77.1% (active). The growth inhibition in assay [3] (setting [7]) was 11%; in assay [3] (setting [8]), 35%; in assay [3] (at 50.0 µM), 91.7% (active); in assay [4] (setting [7]) it was -12%; in assay [4] (setting [8]), 17%; in assay [4] (at 50.0 µM) it was 72.3% (active). Besides, the growth inhibition in assay [5] (setting [7]) is -4%; in assay [5] (setting [8]) it was 77% (active); in assay [5] (at 50.0 µM), 86.2% (active); in assay [6] (setting [7]), -33%; in assay [6] (setting [8]), 66%; in assay [6] (at 50.0 µM) it was 82.5% (active).

With `Cn1cc(NC(=O)Nc2cc(C(=O)Nc3cc(C(=O)Nc4cc(S(=O)(=O)O)c5cc(S(=O)(=O)O)cc(S(=O)(=O)O)c5c4)n(C)c3)n(C)c2)cc1C(=O)Nc1cc(C(=O)Nc2cc(S(=O)(=O)O)c3cc(S(=O)(=O)O)cc(S(=O)(=O)O)c3c2)n(C)c1`, the growth inhibition was 35% in assay [1] (setting [7]); 90% (active) in assay [1] (setting [8]); 86% (active) in assay [1] (at 50.0 µM); 20% in assay [2] (setting [7]); 80% (active) in assay [2] (setting [8]); 66.8% in assay [2] (at 50.0 µM). The growth inhibition in assay [3] (setting [7]) was 21%; in assay [3] (setting [8]), 77% (active); in assay [3] (at 50.0 µM), 64.2%; in assay [4] (setting [7]), 32%; in assay [4] (setting [8]) it was 48%; in assay [4] (at 50.0 µM), 60.5%. Further, the figures for the growth inhibition in assay [5] (setting [7]), in assay [5] (setting [8]) and in assay [5] (at 50.0 µM) were 30%, 92% (active) and 77.5% (active), respectively.
